From PMC7862700, “An all-to-all approach to the identification of sequence-specific readers for epigenetic DNA modifications on cytosine”

Tests used:
Test in all cases: DAPPL (digital affinity profiling via proximity ligation, sequencing); 10 mM Tris-HCl pH 7.5, 50 mM NaCl, 1 mM DTT, 4% glycerol, room temperature, 30 min; GST-TFs on glutathione beads, 16-mer random dsDNA library, 0.1% formaldehyde crosslink after washing; high values mean tight binding
Details in all cases: protein: recombinant; tags: N-terminal GST; dsDNA, one strand shown
GABPA = molecular target: T1, GABPA (Homo sapiens, UniProt Q06546 1-454)
T1 sequence: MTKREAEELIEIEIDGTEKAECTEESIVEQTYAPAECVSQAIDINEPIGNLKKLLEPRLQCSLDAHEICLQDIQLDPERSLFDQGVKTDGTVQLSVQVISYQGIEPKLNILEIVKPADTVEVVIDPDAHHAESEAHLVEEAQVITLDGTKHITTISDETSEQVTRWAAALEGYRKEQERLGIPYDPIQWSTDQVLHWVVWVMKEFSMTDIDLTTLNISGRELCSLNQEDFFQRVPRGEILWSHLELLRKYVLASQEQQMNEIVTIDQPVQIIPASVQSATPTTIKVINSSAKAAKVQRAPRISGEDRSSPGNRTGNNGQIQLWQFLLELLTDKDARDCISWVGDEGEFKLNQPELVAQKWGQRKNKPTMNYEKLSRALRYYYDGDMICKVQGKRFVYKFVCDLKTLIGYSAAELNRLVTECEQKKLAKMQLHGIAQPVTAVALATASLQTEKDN
Procedure, shortened: (§1)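 GST fusions of human transcription factors were expressed in yeast and captured with glutathione beads. Once given DNA barcodes and pooled alongside a tag-only sample, they were incubated for 30 min at room temperature with 200 nmole of a random double-stranded 16-mer DNA library in Tris/NaCl/DTT/glycerol buffer, then washed, crosslinked (0.1% formaldehyde), proximity-ligated, PCR-amplified and sequenced on an Illumina NextSeq500. The binding signal of each hexamer is its read frequency for a factor divided by its frequency for the tag-only sample.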

ETV5 = ETV5 (Homo sapiens, UniProt P41161 1-510)
Sequence of ETV5 (P41161 whole entry): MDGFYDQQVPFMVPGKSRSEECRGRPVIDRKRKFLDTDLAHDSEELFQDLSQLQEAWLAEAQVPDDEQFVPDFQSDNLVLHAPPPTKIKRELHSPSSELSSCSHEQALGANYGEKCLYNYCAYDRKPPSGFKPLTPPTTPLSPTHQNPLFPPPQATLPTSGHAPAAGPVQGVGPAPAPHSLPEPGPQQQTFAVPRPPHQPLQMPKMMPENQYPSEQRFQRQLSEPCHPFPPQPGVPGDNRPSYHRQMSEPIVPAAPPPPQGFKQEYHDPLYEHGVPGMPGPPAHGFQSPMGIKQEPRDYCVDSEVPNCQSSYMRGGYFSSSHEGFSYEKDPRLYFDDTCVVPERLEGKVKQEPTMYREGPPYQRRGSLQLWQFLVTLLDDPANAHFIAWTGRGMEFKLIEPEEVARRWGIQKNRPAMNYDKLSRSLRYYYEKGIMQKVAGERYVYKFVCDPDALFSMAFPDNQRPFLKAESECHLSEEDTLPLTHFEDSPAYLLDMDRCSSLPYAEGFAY
Procedure, shortened: as §1

ELF4 = ELF4 (Homo sapiens, UniProt Q99607 1-663)
Sequence of ELF4 (Q99607 whole entry): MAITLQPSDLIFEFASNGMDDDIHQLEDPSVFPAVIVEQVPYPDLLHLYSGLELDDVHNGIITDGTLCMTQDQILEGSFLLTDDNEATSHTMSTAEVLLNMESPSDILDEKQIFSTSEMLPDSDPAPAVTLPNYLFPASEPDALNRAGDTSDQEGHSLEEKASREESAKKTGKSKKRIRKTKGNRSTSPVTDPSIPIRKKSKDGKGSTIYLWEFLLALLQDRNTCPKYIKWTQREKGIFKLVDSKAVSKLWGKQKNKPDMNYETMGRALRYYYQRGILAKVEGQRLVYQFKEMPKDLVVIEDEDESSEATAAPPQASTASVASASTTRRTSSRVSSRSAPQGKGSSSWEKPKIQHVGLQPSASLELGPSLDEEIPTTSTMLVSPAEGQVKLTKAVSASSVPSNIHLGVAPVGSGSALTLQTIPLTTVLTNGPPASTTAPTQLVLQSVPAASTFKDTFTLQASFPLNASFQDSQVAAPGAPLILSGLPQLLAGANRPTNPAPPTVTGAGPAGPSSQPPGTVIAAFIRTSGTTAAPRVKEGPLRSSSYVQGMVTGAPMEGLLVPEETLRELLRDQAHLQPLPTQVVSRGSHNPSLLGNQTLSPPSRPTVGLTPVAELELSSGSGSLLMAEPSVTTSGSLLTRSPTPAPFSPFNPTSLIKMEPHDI
Procedure, shortened: as §1

ETV7 = molecular target: T2, ETV7 (Homo sapiens, UniProt Q9Y603 1-341)
T2 sequence: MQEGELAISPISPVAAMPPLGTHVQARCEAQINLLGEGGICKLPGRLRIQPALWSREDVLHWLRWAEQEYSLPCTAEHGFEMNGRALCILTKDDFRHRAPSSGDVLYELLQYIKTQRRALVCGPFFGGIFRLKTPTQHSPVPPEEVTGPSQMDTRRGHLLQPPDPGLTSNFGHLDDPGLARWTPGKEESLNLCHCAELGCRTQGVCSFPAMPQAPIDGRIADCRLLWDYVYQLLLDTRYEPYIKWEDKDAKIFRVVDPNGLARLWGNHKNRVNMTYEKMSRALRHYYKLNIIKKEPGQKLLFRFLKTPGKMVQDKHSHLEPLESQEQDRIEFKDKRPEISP
Procedure, shortened: as §1

ELF1 = ELF1 (Homo sapiens, UniProt P32519 1-619)
Sequence of ELF1 (P32519 whole entry): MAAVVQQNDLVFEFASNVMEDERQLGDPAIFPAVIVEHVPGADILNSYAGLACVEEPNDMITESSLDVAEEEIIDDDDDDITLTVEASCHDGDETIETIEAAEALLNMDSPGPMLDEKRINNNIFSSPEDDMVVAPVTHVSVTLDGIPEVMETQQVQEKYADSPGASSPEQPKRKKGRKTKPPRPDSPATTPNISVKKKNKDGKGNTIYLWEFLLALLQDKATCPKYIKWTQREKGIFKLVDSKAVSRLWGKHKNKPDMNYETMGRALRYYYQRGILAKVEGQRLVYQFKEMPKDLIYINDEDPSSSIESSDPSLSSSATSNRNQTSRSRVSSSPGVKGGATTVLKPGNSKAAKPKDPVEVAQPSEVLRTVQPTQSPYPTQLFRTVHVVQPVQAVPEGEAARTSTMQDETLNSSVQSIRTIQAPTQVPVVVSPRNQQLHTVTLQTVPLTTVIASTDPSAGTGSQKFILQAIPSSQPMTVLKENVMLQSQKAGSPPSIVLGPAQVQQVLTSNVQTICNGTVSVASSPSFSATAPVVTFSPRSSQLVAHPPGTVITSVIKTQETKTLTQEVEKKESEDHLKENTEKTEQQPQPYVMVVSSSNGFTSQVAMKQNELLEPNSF
Procedure, shortened: as §1

ELK3 = molecular target: T3, ELK3 (Homo sapiens, UniProt P41970 1-407)
T3 sequence: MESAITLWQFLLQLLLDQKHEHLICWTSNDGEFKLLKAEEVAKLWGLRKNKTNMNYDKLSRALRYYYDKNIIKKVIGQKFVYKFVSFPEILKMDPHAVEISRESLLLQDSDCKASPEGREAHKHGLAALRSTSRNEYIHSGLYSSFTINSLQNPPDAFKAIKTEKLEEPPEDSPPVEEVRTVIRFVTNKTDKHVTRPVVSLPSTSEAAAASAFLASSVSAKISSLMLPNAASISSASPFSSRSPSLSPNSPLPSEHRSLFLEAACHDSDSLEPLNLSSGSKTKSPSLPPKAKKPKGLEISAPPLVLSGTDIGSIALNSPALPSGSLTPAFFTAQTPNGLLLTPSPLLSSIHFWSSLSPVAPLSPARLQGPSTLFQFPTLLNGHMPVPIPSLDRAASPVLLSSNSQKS
Procedure, shortened: as §1

ELF3 = molecular target: T4, ELF3 (Homo sapiens, UniProt P78545 1-371)
T4 sequence: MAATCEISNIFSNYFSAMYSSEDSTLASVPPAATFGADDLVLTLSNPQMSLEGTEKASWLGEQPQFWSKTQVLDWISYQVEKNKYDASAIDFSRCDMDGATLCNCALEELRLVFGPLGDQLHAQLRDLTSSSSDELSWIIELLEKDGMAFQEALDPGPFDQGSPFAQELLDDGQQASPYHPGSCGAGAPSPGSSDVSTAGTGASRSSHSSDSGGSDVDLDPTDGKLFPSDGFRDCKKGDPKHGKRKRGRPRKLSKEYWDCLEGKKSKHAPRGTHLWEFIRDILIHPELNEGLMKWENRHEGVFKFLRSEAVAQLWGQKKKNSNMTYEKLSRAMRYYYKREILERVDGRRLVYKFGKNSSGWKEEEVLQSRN
Procedure, shortened: as §1

ETV6 = ETV6 (Homo sapiens, UniProt P41212 1-452)
Sequence of ETV6 (P41212 whole entry): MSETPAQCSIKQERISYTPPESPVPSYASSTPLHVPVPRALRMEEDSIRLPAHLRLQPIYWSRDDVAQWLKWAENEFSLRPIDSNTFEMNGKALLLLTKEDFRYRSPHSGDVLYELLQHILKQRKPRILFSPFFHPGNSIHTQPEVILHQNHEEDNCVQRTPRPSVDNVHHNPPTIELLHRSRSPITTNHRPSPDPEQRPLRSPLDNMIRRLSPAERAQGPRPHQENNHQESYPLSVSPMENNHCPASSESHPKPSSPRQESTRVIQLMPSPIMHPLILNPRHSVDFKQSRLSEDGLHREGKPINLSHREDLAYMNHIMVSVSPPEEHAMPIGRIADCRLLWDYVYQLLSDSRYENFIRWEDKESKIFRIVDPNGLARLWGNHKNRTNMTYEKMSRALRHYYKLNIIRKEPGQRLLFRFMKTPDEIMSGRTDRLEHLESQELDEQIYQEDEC
Procedure, shortened: as §1

ELK1 = molecular target: T5, ELK1 (Homo sapiens, UniProt P19419 1-428)
T5 sequence: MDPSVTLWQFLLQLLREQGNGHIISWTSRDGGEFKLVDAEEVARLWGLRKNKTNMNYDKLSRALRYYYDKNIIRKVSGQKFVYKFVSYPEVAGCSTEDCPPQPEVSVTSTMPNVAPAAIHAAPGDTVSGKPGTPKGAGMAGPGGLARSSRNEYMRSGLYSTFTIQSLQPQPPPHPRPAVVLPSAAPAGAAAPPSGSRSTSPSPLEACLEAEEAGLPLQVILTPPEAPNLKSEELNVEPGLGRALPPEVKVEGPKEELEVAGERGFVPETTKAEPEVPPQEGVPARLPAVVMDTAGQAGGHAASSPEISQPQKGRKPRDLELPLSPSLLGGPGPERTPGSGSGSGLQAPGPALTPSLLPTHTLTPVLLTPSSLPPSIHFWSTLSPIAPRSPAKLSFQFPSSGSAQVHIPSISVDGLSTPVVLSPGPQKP
Procedure, shortened: as §1

ERG = molecular target: T6, ERG (Homo sapiens, UniProt P11308 1-479)
T6 sequence: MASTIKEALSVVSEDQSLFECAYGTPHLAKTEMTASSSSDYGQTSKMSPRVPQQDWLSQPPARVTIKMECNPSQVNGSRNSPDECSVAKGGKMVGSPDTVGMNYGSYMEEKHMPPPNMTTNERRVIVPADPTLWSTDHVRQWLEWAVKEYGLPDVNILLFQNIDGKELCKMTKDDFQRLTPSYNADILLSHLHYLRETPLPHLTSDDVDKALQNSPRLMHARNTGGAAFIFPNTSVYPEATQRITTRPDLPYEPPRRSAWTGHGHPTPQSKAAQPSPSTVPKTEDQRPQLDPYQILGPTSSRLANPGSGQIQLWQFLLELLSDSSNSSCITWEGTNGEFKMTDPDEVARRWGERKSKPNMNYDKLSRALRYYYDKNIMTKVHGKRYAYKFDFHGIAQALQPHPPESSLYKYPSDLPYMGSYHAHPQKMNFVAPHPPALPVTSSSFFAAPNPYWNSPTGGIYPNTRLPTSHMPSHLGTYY
Procedure, shortened: as §1

SPIB = SPIB (Homo sapiens, UniProt Q01892 1-262)
Sequence of SPIB (Q01892 whole entry): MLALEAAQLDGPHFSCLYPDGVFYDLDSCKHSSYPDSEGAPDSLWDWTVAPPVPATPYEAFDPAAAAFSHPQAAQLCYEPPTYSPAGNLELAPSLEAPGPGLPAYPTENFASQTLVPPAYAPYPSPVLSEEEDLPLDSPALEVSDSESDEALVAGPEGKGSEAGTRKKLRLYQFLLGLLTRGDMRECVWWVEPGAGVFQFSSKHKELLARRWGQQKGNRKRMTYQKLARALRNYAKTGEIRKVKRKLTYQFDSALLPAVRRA
Procedure, shortened: as §1

SPIC = molecular target: T7, SPIC (Homo sapiens, UniProt Q8N5J4 1-248)
T7 sequence: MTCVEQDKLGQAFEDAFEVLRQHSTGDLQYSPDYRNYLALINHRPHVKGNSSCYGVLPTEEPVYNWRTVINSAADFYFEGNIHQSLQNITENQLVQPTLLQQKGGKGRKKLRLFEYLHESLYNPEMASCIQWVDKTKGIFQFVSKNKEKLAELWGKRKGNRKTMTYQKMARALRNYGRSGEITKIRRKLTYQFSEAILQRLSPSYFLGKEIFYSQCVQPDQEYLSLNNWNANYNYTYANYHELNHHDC
Procedure, shortened: as §1

ETV1 = ETV1 (Homo sapiens, UniProt P50549 1-477)
Sequence of ETV1 (P50549 whole entry): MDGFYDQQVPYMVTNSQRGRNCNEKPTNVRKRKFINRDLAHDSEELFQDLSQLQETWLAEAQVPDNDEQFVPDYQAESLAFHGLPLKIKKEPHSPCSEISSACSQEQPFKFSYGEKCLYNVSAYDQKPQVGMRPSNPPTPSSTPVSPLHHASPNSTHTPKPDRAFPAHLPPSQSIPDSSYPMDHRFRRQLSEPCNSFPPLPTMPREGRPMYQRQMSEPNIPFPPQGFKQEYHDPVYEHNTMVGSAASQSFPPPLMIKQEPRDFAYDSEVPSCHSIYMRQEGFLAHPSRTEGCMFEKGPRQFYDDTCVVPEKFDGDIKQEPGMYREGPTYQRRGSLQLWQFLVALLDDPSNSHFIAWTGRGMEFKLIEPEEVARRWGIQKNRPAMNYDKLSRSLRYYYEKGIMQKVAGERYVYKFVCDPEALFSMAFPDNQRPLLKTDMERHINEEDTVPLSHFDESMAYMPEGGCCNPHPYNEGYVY
Procedure, shortened: as §1

ETV3L = molecular target: T8, ETV3L (Homo sapiens, UniProt Q6ZN32 1-361)
T8 sequence: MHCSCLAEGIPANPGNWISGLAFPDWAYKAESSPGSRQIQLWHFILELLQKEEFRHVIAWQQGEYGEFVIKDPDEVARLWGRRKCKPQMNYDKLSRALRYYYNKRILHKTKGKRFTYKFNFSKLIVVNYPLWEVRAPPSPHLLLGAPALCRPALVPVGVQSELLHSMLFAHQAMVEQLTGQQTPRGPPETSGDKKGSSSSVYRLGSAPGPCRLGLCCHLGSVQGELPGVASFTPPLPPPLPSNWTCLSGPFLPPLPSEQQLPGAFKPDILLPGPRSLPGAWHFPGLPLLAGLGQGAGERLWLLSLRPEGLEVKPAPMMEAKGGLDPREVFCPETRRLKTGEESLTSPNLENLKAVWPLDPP
Procedure, shortened: as §1

## TAGGCC
GABPA
  binding signal: 1.02 fold enrichment (6-mer frequency, TF over GST control)
ETV5
  binding signal: 1.05 fold enrichment (6-mer frequency, TF over GST control)
ELF4
  binding signal: 1.01 fold enrichment (6-mer frequency, TF over GST control)
ETV7
  binding signal: 1.03 fold enrichment (6-mer frequency, TF over GST control)

## AACTGT
GABPA
  binding signal: 1.01 fold enrichment (6-mer frequency, TF over GST control)
ELF1
  binding signal: 1.02 fold enrichment (6-mer frequency, TF over GST control)
ELK3
  binding signal: 1.06 fold enrichment (6-mer frequency, TF over GST control)
ETV5
  binding signal: 1 fold enrichment (6-mer frequency, TF over GST control)
ELF3
  binding signal: 1.09 fold enrichment (6-mer frequency, TF over GST control)
ETV6
  binding signal: 1.04 fold enrichment (6-mer frequency, TF over GST control)

## GCGTAT
ELK1
  binding signal: 1.04 fold enrichment (6-mer frequency, TF over GST control)
GABPA
  binding signal: 1 fold enrichment (6-mer frequency, TF over GST control)
ERG
  binding signal: 1.03 fold enrichment (6-mer frequency, TF over GST control)
SPIB
  binding signal: 1.11 fold enrichment (6-mer frequency, TF over GST control)
ETV5
  binding signal: 1.05 fold enrichment (6-mer frequency, TF over GST control)
SPIC
  binding signal: 1.07 fold enrichment (6-mer frequency, TF over GST control)
ELF3
  binding signal: 1.03 fold enrichment (6-mer frequency, TF over GST control)
ETV1
  binding signal: 1.05 fold enrichment (6-mer frequency, TF over GST control)
ETV3L
  binding signal: 1.02 fold enrichment (6-mer frequency, TF over GST control)
